Data as given in PubChem BioAssay (NCI).
About 79,000 compounds went through this panel and 15% of them were active in at least one assay; those are over-represented in the sample as a whole. A number with no mark means an inactive call. Activity calls are given as the source filed them. No stated cut-off is given here; in the data, active means growth inhibition above about 70%; inactive means the rest.

Experiment: NCI Yeast Anticancer Drug Screen. Data for the rad52 strain (AID 147);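 further: 0% = growth of vehicle-treated control cultures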
Conditions: S. cerevisiae rad52 mutant growth inhibition; at 33.0 µM; hits give high values
Outline: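 Compounds are applied to a genetically defined yeast strain lacking normal DNA damage repair, and inhibition of growth is expressed relative to cultures given vehicle only.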

Structure (SMILES)	growth inhibition
Cc1cccc2c(C(O)CBr)cc(-c3ccc(Cl)cc3)nc12 (stereo not given)	96% (active)
CN(C)C[C@H]1CC[C@@H](CN(C)C)C1=O	39%
CC1=C(SCCO)C(=O)c2ccccc2C1=O	68%
COC(=O)CCNc1c2ccccc2nc2cccc([N+](=O)[O-])c12	98% (active)
CC(/C=C/c1ccc2c(c1)OCO2)[N+](=O)[O-] (stereo not given)	99% (active)
COC(=O)C1=C(C)NC(C)=C(C(=O)OCCCN2CCC(c3ccccc3)(c3ccccc3)CC2)C1c1cccc([N+](=O)[O-])c1 (stereo not given)	97% (active)
CCOC(=O)c1cnc2c(C(F)(F)F)cccc2c1N=[N+]=[N-]	42%
O=[N+]([O-])c1cc2no[n+]([O-])c2cc1N1CCCCC1	96% (active)
COC(=O)c1ccc(NCC2=CC(=O)C=CC2=O)cc1O	97% (active)
CCCCCCCCNC(=O)C1=C(C)NC(C)=C(C(=O)NCCCCCCCC)C1	-4%
S=C(Nc1ccc(Cl)c(Cl)c1)SCc1ccc2c(c1)OCO2	99% (active)
O=S(=O)(CCCl)c1ccccc1Cl	93% (active)
Nc1ccccc1CC(O)C(=O)O (stereo not given)	53%
CN(C)c1ccc(Sc2ccc3nc(N)nc(N)c3c2)cc1	27%
CC(C)C1=CCC2C(=C1)CCC1C(C)(C(=O)O)CCCC21C (stereo not given) (tested in a mixture with another compound)	41%
Cc1ccc(S(=O)(=O)Oc2cc(Cl)c(Cl)cc2Cl)cc1	-5%
CSC(=S)Nc1cc(C)ccn1	38%
CC(C)c1cc(C(C)C)c(O)c(C([O-])[O-])c1.CC(C)c1cc(C(C)C)c(O)c(C([O-])[O-])c1.CC(C)c1cc(C(C)C)c(O)c(C([OH2+])[OH2+])c1.CC(C)c1cc(C(C)C)c(O)c(C([OH2+])[OH2+])c1.[Cu+2].[Cu+2].[OH3+].[OH3+]	61%
Cc1cc(I)ccc1N	92% (active)
CC(Br)C(=O)c1ccc2cc(Br)c3ccccc3c2c1 (stereo not given)	4%

Structure (SMILES)	growth inhibition
O=C(Nc1ccccc1)OCCc1ccc(Cl)c(Cl)c1	20%
O=Cc1cccc2ccc3ccccc3c12	62%
O=[N+]([O-])CC(SCc1ccccc1)c1ccc2c(c1)OCO2 (stereo not given)	99% (active)
CC1(Cl)CC(O)C2(CC1Br)C1(C)OC1C1OC1(Br)C2(C)C (stereo not given)	66%
Cc1cc(O)cc(O)c1N=Nc1ccc([N+](=O)[O-])cc1	20%
CCCCCCCCCCCCCC[N+](C)(CC(=O)[O-])Cc1ccccc1 (stereo not given)	98% (active)
CC1=NN(c2cccc(Cl)c2)C(=O)C1	-16%
CC(=O)OCc1ccc(O)c(C=O)c1	18%
Cc1ccc2ccc3cccc4ccc1c2c34	23%
Cc1nc(-[n+]2nc(-c3ccncc3)nn2-c2ccccc2)sc1C	38%
C(CCSC1=NCCN1)CSC1=NCCN1 (tested in a mixture with another compound)	99% (active)
CCCCCCCCCCC(=O)Cl	9%
COC1C=COC2(C)Oc3c(C)c(O)c4c(c3C2=O)/C(=N/C2CCC(O)OC2C)C=C(NC(=O)/C(C)=C\C(=O)C2CC2C(O)C(C)C(O)C(C)C(OC(C)=O)C1C)C4=O (stereo not given)	17%
S=c1[nH]nc(Nc2ccc(Cl)cc2)s1	70% (active)
O=C1CSC(/C=C/c2ccccc2)N1c1ccc(-c2ccc(-n3c(-c4ccccc4)nc4ccccc4c3=O)cc2)cc1 (stereo not given)	15%
O=C1C=CC(=O)N1c1ccc2c(c1)Cc1cc(NC(=O)C(F)(F)F)ccc1-2	60%
Brc1ccc(-c2cc3c(cc2C2SCCS2)OCO3)cc1	8%
Oc1ccc2ccccc2c1C(c1ccc(Cl)cc1)c1c(O)ccc2ccccc12	51%
C[CH2][Sn]([CH2]C)([O]C(=O)C(OC(C)=O)c1ccccc1)[O]C(=O)C(OC(C)=O)c1ccccc1 (stereo not given)	71% (active)
Cc1ccc2ccc(O)cc2c1	-31%

Same assay, conditions: S. cerevisiae rad52 mutant growth inhibition; at 100.0 µM; hits give high values

Structure (SMILES)	growth inhibition
Cc1cccc2c(C(O)CBr)cc(-c3ccc(Cl)cc3)nc12 (stereo not given)	87% (active)
CN(C)C[C@H]1CC[C@@H](CN(C)C)C1=O	66%
CC1=C(SCCO)C(=O)c2ccccc2C1=O	67%
COC(=O)CCNc1c2ccccc2nc2cccc([N+](=O)[O-])c12	98% (active)
CC(/C=C/c1ccc2c(c1)OCO2)[N+](=O)[O-] (stereo not given)	99% (active)
COC(=O)C1=C(C)NC(C)=C(C(=O)OCCCN2CCC(c3ccccc3)(c3ccccc3)CC2)C1c1cccc([N+](=O)[O-])c1 (stereo not given)	88% (active)
CCOC(=O)c1cnc2c(C(F)(F)F)cccc2c1N=[N+]=[N-]	95% (active)
O=[N+]([O-])c1cc2no[n+]([O-])c2cc1N1CCCCC1	95% (active)
COC(=O)c1ccc(NCC2=CC(=O)C=CC2=O)cc1O	92% (active)
CCCCCCCCNC(=O)C1=C(C)NC(C)=C(C(=O)NCCCCCCCC)C1	3%
S=C(Nc1ccc(Cl)c(Cl)c1)SCc1ccc2c(c1)OCO2	94% (active)
O=S(=O)(CCCl)c1ccccc1Cl	99% (active)
Nc1ccccc1CC(O)C(=O)O (stereo not given)	88% (active)
CN(C)c1ccc(Sc2ccc3nc(N)nc(N)c3c2)cc1	51%
CC(C)C1=CCC2C(=C1)CCC1C(C)(C(=O)O)CCCC21C (stereo not given) (tested in a mixture with another compound)	94% (active)
Cc1ccc(S(=O)(=O)Oc2cc(Cl)c(Cl)cc2Cl)cc1	17%
CSC(=S)Nc1cc(C)ccn1	82% (active)
CC(C)c1cc(C(C)C)c(O)c(C([O-])[O-])c1.CC(C)c1cc(C(C)C)c(O)c(C([O-])[O-])c1.CC(C)c1cc(C(C)C)c(O)c(C([OH2+])[OH2+])c1.CC(C)c1cc(C(C)C)c(O)c(C([OH2+])[OH2+])c1.[Cu+2].[Cu+2].[OH3+].[OH3+]	92% (active)
Cc1cc(I)ccc1N	87% (active)
CC(Br)C(=O)c1ccc2cc(Br)c3ccccc3c2c1 (stereo not given)	2%

Structure (SMILES)	growth inhibition
O=C(Nc1ccccc1)OCCc1ccc(Cl)c(Cl)c1	52%
O=Cc1cccc2ccc3ccccc3c12	98% (active)
O=[N+]([O-])CC(SCc1ccccc1)c1ccc2c(c1)OCO2 (stereo not given)	97% (active)
CC1(Cl)CC(O)C2(CC1Br)C1(C)OC1C1OC1(Br)C2(C)C (stereo not given)	98% (active)
Cc1cc(O)cc(O)c1N=Nc1ccc([N+](=O)[O-])cc1	32%
CCCCCCCCCCCCCC[N+](C)(CC(=O)[O-])Cc1ccccc1 (stereo not given)	99% (active)
CC1=NN(c2cccc(Cl)c2)C(=O)C1	14%
CC(=O)OCc1ccc(O)c(C=O)c1	57%
Cc1ccc2ccc3cccc4ccc1c2c34	27%
Cc1nc(-[n+]2nc(-c3ccncc3)nn2-c2ccccc2)sc1C	5%
C(CCSC1=NCCN1)CSC1=NCCN1 (tested in a mixture with another compound)	99% (active)
CCCCCCCCCCC(=O)Cl	31%
COC1C=COC2(C)Oc3c(C)c(O)c4c(c3C2=O)/C(=N/C2CCC(O)OC2C)C=C(NC(=O)/C(C)=C\C(=O)C2CC2C(O)C(C)C(O)C(C)C(OC(C)=O)C1C)C4=O (stereo not given)	92% (active)
S=c1[nH]nc(Nc2ccc(Cl)cc2)s1	96% (active)
O=C1CSC(/C=C/c2ccccc2)N1c1ccc(-c2ccc(-n3c(-c4ccccc4)nc4ccccc4c3=O)cc2)cc1 (stereo not given)	61%
O=C1C=CC(=O)N1c1ccc2c(c1)Cc1cc(NC(=O)C(F)(F)F)ccc1-2	74% (active)
Brc1ccc(-c2cc3c(cc2C2SCCS2)OCO3)cc1	27%
Oc1ccc2ccccc2c1C(c1ccc(Cl)cc1)c1c(O)ccc2ccccc12	84% (active)
C[CH2][Sn]([CH2]C)([O]C(=O)C(OC(C)=O)c1ccccc1)[O]C(=O)C(OC(C)=O)c1ccccc1 (stereo not given)	92% (active)
Cc1ccc2ccc(O)cc2c1	80% (active)
